Consider ten compounds from publication PMC5540273 (PLoS ONE, 2017).

Molecules are shown by their SMILES.

Some test systems named below: EPHA2; EPHA3; EPHA4; EPHA5; EPHA6; EPHA7; EPHA8; EPHB1; EPHB2; EPHB3; EPHB4; EPHB6; ERBB2; ERBB3; ERBB4.
Common to all, as to settings: concentration: 1 μM, replicates: in singlicate; n = 1
The next assay relates to T1, ERK1.
T1 construct: gene MAPK3

In another assay the test system is T2, ERK2.
T2 construct: gene MAPK1

Another assay concerns T3, ERK3.
T3 construct: gene MAPK6

In another assay the test system is T4, ERK4.
T4 construct: gene MAPK4

The next assay relates to T5, ERK5.
T5 construct: gene MAPK7
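Also: KINOMEscan kinase panel screen.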

Consider `Fc1ccc(-c2nc[nH]c2-c2ccncc2)cc1` [SB-217360], for which the “%Inh” value in the assay with EPHA2 was determined as 0%; with EPHA3 it was 9%; with EPHA4 it was 4%; with EPHA5 it was 0%; with EPHA6 it was 1%; with EPHA7, 0%. The “%Inh” value is 5% in the assay with EPHA8; 1% with EPHB1; 0% in the assay on EPHB2; 0% with EPHB3; 0% in the assay on EPHB4; 3% in the assay on EPHB6. The “%Inh” value in the assay on ERBB2 amounted to 41%; in the assay on ERBB3, 5%; in the assay with ERBB4, 10%; in the assay with ERK1, 2%; with ERK2, 0%; with ERK3, 0%. Besides, the “%Inh” value in the assay with ERK4 came to 12%; in the assay with ERK5, 0%.

As to `Cc1ccc(NC(=O)Nc2ccccc2)cc1-c1ccc(C(=O)Nc2ccncc2)cc1` [GSK1398471], the “%Inh” value in the assay on EPHA2 is 17%; in the assay with EPHA3 it was 4%; with EPHA4 it was 32%; in the assay on EPHA5, 0%; with EPHA6, 15%; with EPHA7, 5%. The “%Inh” value with EPHA8 came to 36%; in the assay with EPHB1, 11%; with EPHB2, 13%; in the assay on EPHB3 it was 15%; with EPHB4, 26%; in the assay with EPHB6, 12%. Moreover, the “%Inh” value with ERBB2 was determined as 0%; in the assay with ERBB3 it was 0%; in the assay on ERBB4, 0%; with ERK1, 6%; with ERK2 it was 0%; in the assay with ERK3, 8%. For the same compound, the figures for the “%Inh” value in the assay on ERK4 and in the assay on ERK5 were 18% and 0%, respectively.

In the case of `Nc1cccc(-c2ccc3c(N)n[nH]c3c2)n1` [GSK2192730], the “%Inh” value was determined as 0% in the assay with EPHA2; 4% in the assay on EPHA3; 5% with EPHA4; 0% in the assay with EPHA5; 0% with EPHA6; 8% in the assay with EPHA7. Besides, the “%Inh” value came out at 8% in the assay with EPHA8; 9% in the assay with EPHB1; 0% in the assay with EPHB2; 1% in the assay with EPHB3; 5% with EPHB4; 0% with EPHB6. For the same compound, the “%Inh” value in the assay on ERBB2, in the assay on ERBB3, with ERBB4, in the assay with ERK1, in the assay on ERK2 and with ERK3 was 0% in each case. Also, the “%Inh” value was 35% with ERK4 and 8% with ERK5.

In the case of `O=C(Nc1n[nH]c2nc(-c3cccs3)c(Br)cc12)C1CCCC1` [SB-743341], the “%Inh” value was 0% in the assay with EPHA2; 0% with EPHA3; 6% in the assay with EPHA4; 13% with EPHA5; 27% in the assay with EPHA6; 8% in the assay on EPHA7. Moreover, the “%Inh” value was 1% in the assay with EPHA8; 0% with EPHB1; 4% with EPHB2; 35% in the assay with EPHB3; 22% in the assay with EPHB4; 22% in the assay on EPHB6. The “%Inh” value with ERBB2 was 0%; in the assay on ERBB3, 3%; in the assay on ERBB4 it was 0%; in the assay with ERK1, 0%; with ERK2, 10%; with ERK3 it was 9%. For the same compound, the “%Inh” value in the assay on ERK4 and with ERK5 was 0% in each case.

As for `CNC(=O)c1ccc(C)c(-n2c(C)cc(OCc3ccc(F)cc3F)c(Br)c2=O)c1`, the “%Inh” value with EPHA2, with EPHA3, in the assay with EPHA4, in the assay on EPHA5, with EPHA6 and with EPHA7 was 0% each time. Also, the “%Inh” value is on record as 0% in the assay on EPHA8; 0% in the assay on EPHB1; 6% in the assay on EPHB2; 0% in the assay with EPHB3; 0% with EPHB4; 0% in the assay on EPHB6. Further, the “%Inh” value with ERBB2 came out at 0%; with ERBB3, 0%; in the assay with ERBB4, 13%; in the assay on ERK1, 0%; with ERK2 it was 0%; with ERK3, 0%. In addition, the “%Inh” value with ERK4 and in the assay with ERK5 was 0% in each case.

In the case of `O=c1cc(N2CCOCC2)nc2n(Cc3cccc(Cl)c3Cl)c3ccccc3n12` [GSK2299009], the “%Inh” value in the assay on EPHA2 is reported as 8%; with EPHA3, 5%; in the assay with EPHA4, 14%; in the assay on EPHA5 it was 1%; in the assay with EPHA6, 6%; with EPHA7, 19%. Moreover, the “%Inh” value in the assay with EPHA8 is reported as 25%; in the assay with EPHB1 it was 26%; in the assay on EPHB2 it was 61%; with EPHB3, 20%; in the assay with EPHB4, 0%; in the assay with EPHB6, 33%. For the same compound, the “%Inh” value in the assay with ERBB2 stood at 6%; in the assay on ERBB3, 0%; with ERBB4 it was 10%; in the assay on ERK1 it was 0%; in the assay on ERK2, 15%; in the assay with ERK3 it was 26%. Further, the “%Inh” value in the assay on ERK4 stood at 45%; in the assay on ERK5, 0%.

Consider `Cc1ccc(NC(=O)Nc2ccccc2F)cc1-c1ccc(C(=O)Nc2ccncc2)cc1` [GSK1398477], for which the “%Inh” value in the assay with EPHA2 is reported as 31%; in the assay on EPHA3, 17%; in the assay on EPHA4, 40%; in the assay with EPHA5, 14%; in the assay with EPHA6, 31%; in the assay with EPHA7, 19%. Also, the “%Inh” value with EPHA8 stood at 52%; with EPHB1, 27%; in the assay on EPHB2 it was 12%; with EPHB3, 22%; in the assay with EPHB4, 21%; in the assay on EPHB6, 20%. The “%Inh” value with ERBB2 is 8%; with ERBB3, 0%; in the assay with ERBB4, 0%; in the assay on ERK1 it was 8%; in the assay on ERK2, 9%; in the assay with ERK3 it was 11%. Besides, the “%Inh” value in the assay on ERK4 was 20%; in the assay on ERK5, 0%.

`COc1ccc(CSc2nnc(-c3ccc4c(c3)CCO4)o2)cc1`: the “%Inh” value worked out at 0% with EPHA2; 1% in the assay with EPHA3; 18% with EPHA4; 0% with EPHA5; 6% with EPHA6; 0% with EPHA7. Further, the “%Inh” value with EPHA8 was 0%; with EPHB1, 0%; in the assay on EPHB2, 0%; in the assay on EPHB3, 12%; in the assay with EPHB4, 13%; in the assay with EPHB6, 0%. The “%Inh” value in the assay on ERBB2 is 18%; in the assay on ERBB3, 0%; with ERBB4 it was 0%; in the assay on ERK1, 0%; in the assay with ERK2, 0%; in the assay on ERK3, 0%. The “%Inh” value is 0% in the assay with ERK4 and 6% in the assay on ERK5.

For `Cc1ccccc1Cn1ccn2c(=O)cc(N3CCOCC3)nc12` [GSK2269905], the “%Inh” value with EPHA2 is listed as 4%; in the assay with EPHA3, 0%; with EPHA4 it was 19%; with EPHA5, 0%; in the assay with EPHA6 it was 14%; in the assay with EPHA7 it was 0%. Also, the “%Inh” value with EPHA8 turned out to be 11%; in the assay on EPHB1 it was 10%; with EPHB2, 0%; in the assay on EPHB3, 20%; in the assay with EPHB4, 19%; in the assay with EPHB6, 0%. In addition, the “%Inh” value stood at 23% with ERBB2; 0% in the assay on ERBB3; 20% in the assay with ERBB4; 4% with ERK1; 0% with ERK2; 15% in the assay with ERK3. For the same compound, the “%Inh” value in the assay on ERK4 was 14%; in the assay with ERK5, 0%.

Regarding `CNCc1ccc2nc(NC(=O)c3ccc(C(C)(C)C)cc3)cn2c1`, the “%Inh” value was 3% in the assay on EPHA2; 0% with EPHA3; 0% in the assay with EPHA4; 3% in the assay on EPHA5; 0% in the assay with EPHA6; 0% with EPHA7. Further, the “%Inh” value in the assay on EPHA8 is reported as 0%; with EPHB1, 0%; with EPHB2 it was 5%; in the assay on EPHB3, 0%; in the assay on EPHB4 it was 1%; in the assay with EPHB6 it was 6%. Also, the “%Inh” value amounted to 17% with ERBB2; 31% in the assay with ERBB3; 9% in the assay with ERBB4; 1% with ERK1; 0% in the assay on ERK2; 0% in the assay with ERK3. For the same compound, the “%Inh” value was 0% in the assay with ERK4 and 6% with ERK5.
